Assay outcomes: PubChem BioAssay, Buhrlage Lab, Dana-Farber Cancer Institute and Novartis Institutes for BioMedical Research (Cambridge, Mass)
USP28 inh: blocks human USP28 ubiquitin-rhodamine cleavage; purified USP28, Ub-rhodamine cleavage fluorescence, 30 min; inhibition, % at 25 µM; hit rate 3% among 47,000
USP17 block: blocks human USP17 ubiquitin-rhodamine cleavage. A8MUK1. purified USP17, Ub-rhodamine cleavage fluorescence, 3 h. inhibition, % at 50 µM. hit rate 6.5% among 47,000
OTUD3 inh: blocks human OTUD3 ubiquitin-rhodamine cleavage | Q5T2D3 | purified OTUD3, Ub-rhodamine fluorescence, 2 h | inhibition, % at 25 µM | hit rate 0.7% among 47,000 | AID 1645858
USP30 block: human USP30 deubiquitinase inhibition. Q70CQ3. purified USP30, Ub-rhodamine cleavage fluorescence. inhibition, % at 25 µM. hit rate 5.3% among 47,000
* = called active by the depositor; i = inactive; . = no result shown. This is a sample that favours compounds with a hit; in the whole collection about 11% have one here. No stated cut-off is given here; in the data, active means inhibition above about 30%; inactive means the rest.

SMILES | USP28 inh | USP17 block | OTUD3 inh | USP30 block
Cc1ccc(-c2nc(NC(=O)c3ccccn3)sc2C)cc1 | 13 | -14 | 12 | 24
Cc1cccc(Nc2nc(N3CCCCC3)nc(N3CCCCC3)n2)c1 | 7 | 0 | 7 | 30*
Cn1c(=O)c(-c2ccc(C(=O)NCc3ccc4c(c3)OCO4)cc2)nc2cccnc21 | 24 | 28 | -4 | 2
Cc1occc1-c1nnc(SCC(=O)Nc2ccc3c(c2)OCCCO3)o1 | 1 | 3 | 2 | 3
CN1CC(=O)N(C2CCCNC2)Cc2c(NCc3cccc(F)c3)ncnc21 (centres undefined) | -5 | -22 | -3 | 0
O=C(CNC(=O)c1cc2ccccc2o1)Nc1cccc(F)c1 | 11 | -3 | -5 | 46*
Cc1nc(-c2cccc(NC(=O)c3ccc(C)c(NC(=O)c4ccco4)c3)c2)cs1 | 22 | 43* | 17 | 28
CN(C)S(=O)(=O)c1ccc(C(=O)Oc2ccc(-c3ccc(C#N)cc3)cc2)cc1 | 3 | 18 | 8 | 31*
CC(C)N1CCn2c(nc3cc(NC(=O)c4cccnc4)ccc32)C1 | 19 | 34* | -5 | -67
Cc1cnc(CN2CCCC(c3ccc4cn[nH]c4n3)C2)cn1 (centres undefined) | 0 | -12 | 47* | -2
Cc1cccc(CNC(=O)C2CCN(c3cnc(N4CCOCC4)nc3)CC2)c1 | -9 | -14 | -9 | -19
O=c1oc2ccccc2c(NCc2ccc3c(c2)OCO3)c1CN1CCCC1 | 17 | 31* | 5 | 12
Cc1ccc(CNC(=O)Cn2c(N3CCCCC3)nc(C)cc2=O)cc1 | 23 | 41* | 16 | 36*
CCCn1c(=O)c2nscc2n(CC(=O)NC2CCCCC2)c1=O | -12 | -7 | -4 | -26
O=C(COc1ccc(C(=O)c2ccccc2)cc1)Nc1ccc2c(c1)OCO2 | 23 | 0 | 0 | 15
COc1ccc(NS(=O)(=O)c2cc(NC(=O)CC(=O)c3ccc([N+](=O)[O-])cc3)ccc2Cl)cc1 | 0 | 49* | -4 | 19
CCn1c(SCCOc2ccccc2)nnc1-c1ccc2c(c1)OCCO2 | 31* | 1 | 4 | 18
O=C(NCCc1ccccc1)c1cc2ccccc2c(=O)s1 | . | 73* | 3 | .
Cc1noc(C)c1-c1ccc(S(=O)(=O)Nc2cccc(F)c2)cc1 | -8 | -3 | -4 | -16
Cc1cc(OCC(=O)Nc2ccc(C#N)cc2)nc(-c2ccc(F)cc2)n1 | 12 | 19 | 2 | 29
CC(=O)N(CC1CCCO1)c1nc(-c2ccccc2)cs1 (centres undefined) | 0 | 5 | 11 | 11
COc1ccccc1-c1nc(CC(=O)NC2CCN(Cc3ccccc3)CC2)cs1 | 0 | -8 | -10 | -15
O=C(COc1ccc(Cl)cc1Cl)Nc1ccccc1-c1nc2ccccc2[nH]1 | 10 | 84* | 17 | 10
COc1ccc(S(=O)(=O)N(Cc2cccnc2)Cc2cc3ccccc3[nH]c2=O)cc1 | -15 | -21 | -11 | -26
COc1cc(NC(=O)Cc2ccccc2)ccc1NC(=O)c1cc2ccccc2o1 | 22 | 70* | 11 | 41*
SMILES | USP28 inh | USP17 block | OTUD3 inh | USP30 block
O=C(NCc1ccccc1Cl)c1ccc(-c2nnc(-c3ccccc3)o2)cc1 | 8 | 62* | 16 | 36*
Cc1ccc(-c2[nH]ncc2CN2CCc3nc(N4CCN(C)CC4)[nH]c(=O)c3CC2)cc1 | 4 | -16 | -3 | -7
c1ccc2c(c1)c(NCc1ccc3c(c1)OCO3)nn1cnnc21 | 9 | 41* | 3 | -27
Cc1c(C)n(-c2ccc(Br)cn2)c2ncnc(NCCCO)c12 | 4 | 4 | 1 | 60*
O=C(NC1CCN(Cc2ccccc2)CC1)c1[nH]nc2c1CCc1ccccc1-2 | 62* | -7 | -25 | -49
CCCCc1nc2sc3c(SCC(=O)Nc4ccc(C)cc4)ncnc3c2c2c1CCC2 | 6 | 0 | 2 | -3
CCNC(=O)N1C[C@H](Oc2ccccn2)[C@H]2C[C@@H]1CC[C@H]2N1CCOCC1 | -4 | 4 | 0 | 2
Cc1cccc(C)c1-n1ncc(C(=O)NCc2ccccc2Cl)c1C1CCNCC1 | -5 | -30 | -1 | 2
Cc1ccccc1Cn1ccc2ccn(Cc3cccnc3)c2c1=O | 60* | 14 | 20 | 30*
Cc1ccccc1C(=O)N1C[C@H]2NC(=O)c3ccccc3C(=O)[C@@]2(C)C1 | -4 | 6 | 1 | 2
CSc1ccccc1NC(=O)COC(=O)C(Cc1c[nH]c2ccccc12)NC(=O)c1ccccc1Cl (centres undefined) | 20 | 25 | 16 | 30*
CC1CC(=O)Nc2cc(S(=O)(=O)Nc3ccccc3F)ccc2S1 (centres undefined) | . | 14 | 3 | .
CCc1cc2c3c([nH]c2cc1S(=O)(=O)NCc1cccc(OC)c1)CCCC3=O | 16 | -8 | 0 | 0
O=C1Nc2ccccc2C(=O)C1C(c1ccc(Cl)cc1)C1C(=O)Nc2ccccc2C1=O (centres undefined) | 40* | 88* | 28 | 41*
